The values below come from PubChem BioAssay (NCATS).

Experiment [1] can be described thus: Primary qHTS for inhibitors of nuclear receptor binding SET domain protein 2 (NSD2) in an isogenic RCH-ACV NSD2 p.E1099K mutant (9B) (AID 1645876). For orientation: Quantitative high-throughput screening tests each substance at several concentrations.
A short description of experiment [2]: Primary qHTS for inhibitors of nuclear receptor binding SET domain protein 2 (NSD2) in an RCH-ACV wild type WT cells (2C) (AID 1645877). Also: potency is read from the fitted curve at half-maximal effect.

Inconclusive results are not listed. A number with no mark means an inactive call. Activity calls are given as the source filed them. Calls follow the shape of the dose curve; as a rule, active = well fitted curve in the direction sought with a large enough effect; inconclusive = small, poorly fitted or top-dose-only effect, or another doubt; inactive = no such curve, though single readings can be large; an effect the other way counts as inactive or inconclusive.
% is scaled to controls: 0 for no effect and ±100 for the full control effect.
Also: nearly all actives have a fitted effect of over 70% in size.

With `O=C(/C=C/c1ccc(O)cc1)OC[C@]12O[C@H]1[C@@H](O)[C@@H]1C=CO[C@@H](O[C@@H]3O[C@H](CO)[C@@H](O)[C@H](O)[C@H]3O)[C@@H]12`, the Potency result in experiment [1] and in experiment [2] was “inactive” in each case.

With `CC(=O)c1c(O)cc2c(c1C)C(=O)CC(O)C2` (stereo unspecified), the Potency entry in experiment [1] and in experiment [2] was “inactive” in each case.

Take `CC(CCC1C(C(=O)O)=CC(=O)CC1(C)C)O[C@@H]1O[C@H](CO)[C@@H](O)[C@H](O)[C@H]1O` (stereo partly specified): the Potency entry in experiment [1] and in experiment [2] was “inactive” in each case.

As for `C/C=C(\C)C(=O)OC[C@H]1O[C@H](O[C@H]2O[C@H](CO)[C@@H](OC(=O)/C(C)=C/C)[C@H](O)[C@H]2O[C@@H]2O[C@H](CO)[C@@H](O)[C@H](O)[C@H]2O)[C@H](O[C@@H]2O[C@H](CO)[C@@H](O)[C@H](O)[C@H]2O)[C@@H](O)[C@@H]1O`, the outcome in experiment [1] and in experiment [2] was “inactive [at 9.23 µM]” in each case.

With `CC1(C)CC[C@]2(C(=O)O[C@@H]3O[C@H](CO)[C@@H](O)[C@H](O)[C@H]3O)CC[C@]3(C)C(=CCC4[C@@]5(C)C[C@@H](O)[C@H](O)[C@@](C)(CO)C5CC[C@]43C)C2C1` (stereo partly specified), the Potency result in experiment [1] and in experiment [2] was “inactive” in each case.

With `COC(=O)C1=CO[C@@H](O[C@@H]2O[C@H](CO[C@@H]3O[C@H](COC(=O)/C=C/c4ccc(O)cc4)[C@@H](O)[C@H](O)[C@H]3O)[C@@H](O)[C@H](O)[C@H]2O)[C@@H]2C(CO)=CC[C@H]12`, the Potency result in experiment [1] and in experiment [2] was “inactive” throughout.

`CCOc1ccc(-c2ccc(Cn3c(CC(C)(C)C(=O)O)c(SC(C)(C)C)c4cc(OCc5ccc(C)cn5)ccc43)cc2)cn1`: the Potency entry in experiment [1] and in experiment [2] was “inactive” in each case.

With `COc1cc(C(O)C(CO)Oc2ccc(CCCO[C@@H]3O[C@@H](C)[C@H](O)[C@@H](O)[C@H]3O)cc2OC)ccc1O` (stereo partly specified), the Potency result in experiment [1] and in experiment [2] was “inactive” each time.

Turning to `CC(C)(O)/C=C1/C(=O)C(C)(C)C(=O)C(C)(C)C1(O)O[C@@H]1O[C@H](COC(=O)c2cc(O)c(O)c(O)c2)[C@@H](O)[C@H](O)[C@H]1O` (stereo partly specified), the Potency result in experiment [1] and in experiment [2] was “inactive” in each case.

In the case of `C=C1CC23CC1(O)CCC2C1=CC2OC(=O)C(C)(C2O)C1C3C(=O)O` (stereo unspecified), the Potency result in experiment [1] and in experiment [2] was “inactive” in each case.

Regarding `COc1cc(C2c3cc(O)c(OC)cc3CC(CO)C2CO)ccc1O` (stereo unspecified), the Potency result in experiment [1] and in experiment [2] was “inactive” in each case.

Turning to `C[C@@H]1C(=O)O[C@H]2CC34[C@H]5C[C@@H](C(C)(C)C)C36[C@@H](OC(=O)[C@@H]6O)O[C@@]4(C(=O)O5)[C@]21O` (stereo partly specified), the Potency result in experiment [1] and in experiment [2] was “inactive” in each case.

As to `C=CCc1ccc(O[C@@H]2O[C@H](CO[C@@H]3O[C@H](CO)[C@@H](O)[C@H](O)[C@H]3O)[C@@H](O)[C@H](O)[C@H]2O)c(O)c1`, the Potency entry in experiment [1] and in experiment [2] was “inactive” each time.

Regarding `C=C1CCC[C@]2(C)C[C@]3(O)OC(=O)C(C)=C3C[C@@H]12`, the Potency result in experiment [1] and in experiment [2] was “inactive” each time.

Take `N#Cc1ccnc(N2C(=O)CC[C@H]2C(=O)N(c2cncc(F)c2)[C@H](C(=O)NC2CC(F)(F)C2)c2ccccc2Cl)c1`: the Potency entry in experiment [1] and in experiment [2] was “inactive” throughout.

Regarding `CC1=C(C)C(=O)OC(C(C)C2C(O)CC3C4C5OC5C5(O)CC(OC6OC(CO)C(O)C(O)C6O)CC(O)C5(C)C4CCC32C)C1` (stereo unspecified), the Potency entry in experiment [1] and in experiment [2] was “inactive” throughout.

On to `CC1=CCC2C(C)(CO)CCCC2(C)C1CC12OC1C(O)C(CO)=CC2O` (stereo unspecified), for which the Potency result in experiment [1] and in experiment [2] was “inactive” in each case.

For the compound `C[C@@H]1O[C@@H](OC[C@H]2O[C@@H](OCCc3ccccc3)[C@H](O)[C@@H](O)[C@@H]2O)[C@H](O)[C@H](O)[C@H]1O`, the Potency result in experiment [1] and in experiment [2] was “inactive” in each case.

For `CC(=O)O[C@H](C[C@@H](C)[C@H]1C(=O)[C@H](O)[C@@]2(C)[C@@H]3CCC4C(C)(C)[C@@H](O[C@@H]5OC[C@H](O)[C@H](O)[C@H]5O)CC[C@@]45C[C@@]35CC[C@]12C)[C@@H]1OC1(C)C` (stereo partly specified), the Potency result in experiment [1] and in experiment [2] was “inactive” throughout.

In the case of `COC1=CC(=O)C[C@@H](C)[C@]12Oc1cc(OC)cc(OC)c1C2=O`, the Potency result in experiment [1] and in experiment [2] was “inactive” throughout.

As to `CC1CCC2C(C(=O)O)=CC3CC(C)(C)CC132` (stereo unspecified), the Potency result in experiment [1] and in experiment [2] was “inactive” in each case.

Take `C[C@H]1C[C@H]2[C@@H]3CCC4=CC(=O)C=C[C@]4(C)[C@@]3(F)[C@@H](O)C[C@]2(C)[C@@]1(O)C(=O)COP(=O)(O)O`: the Potency entry in experiment [1] is “inactive”. In experiment [2], the Potency was 57.8 nM (active).

Turning to `CC(O)(CC(=O)O)CC(=O)O[C@@H]1[C@@H](O)[C@H](OCCc2ccccc2)O[C@H](CO)[C@H]1O` (stereo partly specified), the Potency entry in experiment [1] and in experiment [2] was “inactive” throughout.

Take `COC(=O)[C@@]1(C)CC[C@]2(C(=O)O[C@@H]3O[C@H](CO)[C@@H](O)[C@H](O)[C@H]3O)CC[C@]3(C)C(=CCC4[C@@]5(C)CC[C@H](O[C@@H]6O[C@H](C(=O)O)[C@@H](O)[C@H](O)[C@H]6O)C(C)(C)C5CC[C@]43C)[C@@H]2C1` (stereo partly specified): the activity change, negative = viability loss in experiment [1] is -18.6% [at 9.23 µM]. In addition, the activity change, negative = cell killing in experiment [2] was -26.4% [at 9.23 µM].

`CNC(=O)[C@H]1O[C@@H](n2cnc3c(NCc4ccc(N)c(I)c4)ncnc32)[C@H](O)[C@@H]1O`: in experiment [1], the activity change, negative = viability loss was -0.539% [at 9.23 µM]. Moreover, the activity change, negative = cell killing in experiment [2] is 2.39% [at 9.23 µM].

In the case of `N#CC1C(=O)Nc2scc(-c3ccc(-c4ccccc4O)cc3)c2C1=O` (stereo unspecified), the Potency result in experiment [1] and in experiment [2] was “inactive” each time.

Turning to `CC1CCC(=O)CC(O)C(O)CC(=O)O1` (stereo unspecified), the Potency result in experiment [1] and in experiment [2] was “inactive” in each case.

As to `COc1ccc(C2=CC(=O)OC2Cc2ccc(O)cc2)c(O)c1` (stereo unspecified), the Potency result in experiment [1] and in experiment [2] was “inactive” throughout.
